In PubChem BioAssay one finds composite z-score and z-score data, which are given here for 5 compounds.

A short description of assay [1]: anti-His antibody binders, primary screen, artefact control for SMM control protein annotation, biochemical, small-molecule microarray, 635 nm fluorescence (AID 1128).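 Also: score merges feature fluorescence with signal-to-noise for each printed compound spot.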 Conditions: anti-His Alexa647 antibody binding, higher = more signal.
For assay [2], the system named is Human papillomavirus type 1a E7 protein (residues 1-88). Put plainly: HPV1a E7 small-molecule binders, primary screen, biochemical, small-molecule microarray, residues 1-88, 635 nm (AID 1129). Conditions: small-molecule microarray binding, fluorescence 635 nm; higher = more signal.
Assay [3] concerns the target Focal adhesion kinase 1 (Homo sapiens) (UniProt Q05397). Put plainly: small-molecule microarray binders of FAK, primary screen, biochemical, 635/667 nm fluorescence, BSA, DTT (AID 1130).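 Also: composite of spot emission at 667 nm and signal to noise over triplicate slides.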 Conditions: PTK2 binding, 635 nm fluorescence, higher = more signal.
In assay [4] the test system is Fibrinogen (Alexa647-labelled). Put plainly: fibrinogen binders on compound microarrays, profiling panel, artefact control for SMM control-protein annotation, biochemical, small-molecule microarray, 635/667 nm fluorescence (AID 1131).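 Also: z-score merges 667 nm fluorescence with per-spot signal-to-noise over triplicate slides.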 Conditions: fibrinogen-A647 binding fluorescence, higher = more signal.
The target of assay [5] is Follistatin (Homo sapiens) (UniProt P19883). Put plainly: follistatin binders on small-molecule microarrays, primary screen, biochemical, small-molecule microarray, 635/667 nm fluorescence (AID 1132). As to conditions: FST binding, 635 nm fluorescence, higher = more signal.
Assay [6] concerns the target Fibroblast growth factor 2 (Homo sapiens) (UniProt P09038). Put plainly: FGF2 binders on small-molecule microarrays, primary screen, biochemical, small-molecule microarray, 635/667 nm fluorescence (AID 1133). As to conditions: small-molecule microarray binding, FGF2, fluorescence 635/667; higher = more signal.
Assay [7] is described as follows: mitochondrial membrane potential change in A549 cells, profiling panel, cell-based, JC-1 fluorescence, basal, 24 h, 100 nL (AID 1138).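 Also: A549 lung adenocarcinoma cells under basal conditions with no added stimulus; test concentration not given here.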 As to conditions: higher = more signal.
The subject of assay [8] is Lefty1. The assay is described as follows: Lefty1 binders on small-molecule microarrays, primary screen, biochemical, small-molecule microarray, 635/667 nm fluorescence (AID 1139). Conditions: small-molecule microarray binding, fluorescence 635/667; higher = more signal.
For assay [9], the system named is wheat germ agglutinin (Triticum aestivum), Alexa647-labelled. Put plainly: wheat germ agglutinin binders on compound microarrays, profiling panel, artefact control for SMM control-protein annotation, biochemical, small-molecule microarray, 635/667 nm fluorescence (AID 1140).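 Also: score merges 667 nm feature emission with signal to noise over triplicate slides.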 Conditions: WGA-A647 binding, 635 nm fluorescence, higher = more signal.
Assay [10] deals with Luciferin 4-monooxygenase (Photinus pyralis) (UniProt P08659). Put plainly: firefly luciferase enzyme inhibitors, primary screen, biochemical, luminescence, purified enzyme, 2006 set (AID 1141).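 Also: cell-free assay with purified firefly luciferase at 100 ng per well in PBS; test concentration not given here.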 Conditions: SteadyGlo luminescence, 30 min, higher = more signal, called active from +8 up or from −8 down.
The test system of assay [11] is Wnt5a (protein binding on small-molecule microarray). Put plainly: Wnt5a binders on small-molecule microarray, primary screen, biophysical, 635/667 nm fluorescence (AID 1142).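 Also: fluorescence read at 667 nm with signal to noise per printed feature.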 Conditions: 635 nm fluorescence, higher = more signal.
A short description of assay [12]: cell viability in Huh7 cells, primary screen, cytotoxicity control for HCV replication inhibitor project, CellTiter-Glo luminescence, basal, 48 h (AID 1143).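 Also: Huh7 hepatoma cells carrying a hepatitis C replication reporter with no stimulus; test concentration not given here.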 Conditions: Huh7 HCV replicon, higher = more signal, called active from +8 up or from −8 down. On the technique in general: Cellular ATP, detected with luciferase, serves as a proxy for viable cell number.
Assay [13] in a line: P. aeruginosa biofilm formation inhibitors, primary screen, PAO1 strain, BacTiter-Glo luminescence, LB-PBS (AID 1144). As to conditions: 12 h, higher = more signal.
Assay [14] in a line: CREB reporter modulators without forskolin, primary screen, cell-based, PC12, CRE-LacZ reporter, unstimulated (AID 1145). Conditions: no forskolin, luminescence, 4.5 h, higher = more signal, called active from +8 up or from −8 down.
Assay [15] in a line: CREB reporter modulators under forskolin, primary screen, cell-based, PC12, CRE-LacZ reporter, forskolin-stimulated (AID 1146).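 Also: PC12 cells with 6xCRE LacZ reporter stimulated by forskolin 10 µM; beta-galactosidase reporter signal reflecting CREB driven transcription.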 As to conditions: luminescence, 4.5 h, higher = more signal, called active from +8 up or from −8 down.
Assay [16] addresses Streptavidin (Streptomyces avidinii) (UniProt P22629). The assay is described as follows: streptavidin binders on small-molecule microarray, primary screen, artefact control for SMM compound annotation, biophysical, 635/667 nm fluorescence (AID 1147).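 Also: signal reflects streptavidin binding to arrayed compounds as a control protein.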 Conditions: streptavidin binding, higher = more signal.
Assay [17] is described as follows: small-molecule binders of probe aInhba, primary screen, biochemical, small-molecule microarray, 635/667 nm fluorescence (AID 1148).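 Also: score merges 667nm spot fluorescence with signal-to-noise for antibody binding to printed compounds.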 As to conditions: higher = more signal.
Assay [18] concerns the target Torsin-1A (Homo sapiens) (UniProt O14656). The assay is described as follows: torsin A binders from cell lysate, primary screen, small-molecule microarray, wild-type, 635/667 nm (AID 1149). Conditions: COS7 hTOR1A-WT lysate, 635 nm fluorescence, higher = more signal.
The target is the same in assay [19]. Put plainly: small-molecule binders of mutant TOR1A in lysate, primary screen, cell lysate, small-molecule microarray, COS7 lysate, 635/667 nm fluorescence (AID 1150).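 Also: score pools 667 nm emission and signal to noise measuring lysate protein binding.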 Conditions: COS7 hTOR1A mutant lysate, 635 nm fluorescence, higher = more signal.
Assay [20] has as its system Sonic hedgehog protein (Shh). Put plainly: small-molecule binders of Shh protein, primary screen, biochemical, small-molecule microarray, 635/667 nm fluorescence (AID 1151).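 Also: Shh protein binding to compounds spotted on small-molecule microarray slides; score combines spot fluorescence intensity with signal-to-noise across triplicate slides.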 As to conditions: small-molecule microarray binding, 635 nm fluorescence; higher = more signal.

Activity calls are given as the source filed them. Unless noted, no rule for the calls is given here.

Chain of Luciferin 4-monooxygenase (Photinus pyralis) (P08659 whole entry, looked up): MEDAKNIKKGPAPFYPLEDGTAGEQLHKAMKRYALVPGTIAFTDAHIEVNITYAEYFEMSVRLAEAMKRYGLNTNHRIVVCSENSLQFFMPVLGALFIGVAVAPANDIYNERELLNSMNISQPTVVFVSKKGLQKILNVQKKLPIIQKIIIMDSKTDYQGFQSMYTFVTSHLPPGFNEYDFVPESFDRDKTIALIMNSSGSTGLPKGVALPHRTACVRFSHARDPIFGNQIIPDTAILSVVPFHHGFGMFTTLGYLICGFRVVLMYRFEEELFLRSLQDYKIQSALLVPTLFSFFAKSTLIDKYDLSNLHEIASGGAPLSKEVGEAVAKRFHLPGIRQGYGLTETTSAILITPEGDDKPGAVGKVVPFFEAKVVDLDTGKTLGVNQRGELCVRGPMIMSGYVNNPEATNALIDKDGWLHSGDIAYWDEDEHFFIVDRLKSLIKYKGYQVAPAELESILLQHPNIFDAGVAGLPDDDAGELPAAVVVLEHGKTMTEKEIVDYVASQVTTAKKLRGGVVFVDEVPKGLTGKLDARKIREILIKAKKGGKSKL
Chain of Fibroblast growth factor 2 (Homo sapiens) (P09038 whole entry, looked up): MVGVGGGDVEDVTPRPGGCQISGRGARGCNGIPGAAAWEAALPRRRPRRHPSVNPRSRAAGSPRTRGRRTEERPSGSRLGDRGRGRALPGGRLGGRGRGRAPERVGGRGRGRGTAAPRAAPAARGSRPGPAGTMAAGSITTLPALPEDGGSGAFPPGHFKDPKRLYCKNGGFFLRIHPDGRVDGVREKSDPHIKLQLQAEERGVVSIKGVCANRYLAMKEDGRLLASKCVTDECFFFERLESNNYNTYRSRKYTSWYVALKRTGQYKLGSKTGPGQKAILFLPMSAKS
Chain of Follistatin (Homo sapiens) (P19883 whole entry, looked up): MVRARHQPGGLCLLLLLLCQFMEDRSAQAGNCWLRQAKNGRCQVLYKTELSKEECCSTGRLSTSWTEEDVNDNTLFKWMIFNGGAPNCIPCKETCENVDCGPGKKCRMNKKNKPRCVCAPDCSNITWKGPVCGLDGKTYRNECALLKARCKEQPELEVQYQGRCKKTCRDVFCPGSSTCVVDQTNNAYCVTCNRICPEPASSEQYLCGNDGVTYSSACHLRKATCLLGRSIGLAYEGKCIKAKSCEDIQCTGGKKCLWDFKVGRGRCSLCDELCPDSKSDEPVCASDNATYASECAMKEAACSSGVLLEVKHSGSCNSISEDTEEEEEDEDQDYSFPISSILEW
Chain of Torsin-1A (Homo sapiens) (O14656 whole entry, looked up): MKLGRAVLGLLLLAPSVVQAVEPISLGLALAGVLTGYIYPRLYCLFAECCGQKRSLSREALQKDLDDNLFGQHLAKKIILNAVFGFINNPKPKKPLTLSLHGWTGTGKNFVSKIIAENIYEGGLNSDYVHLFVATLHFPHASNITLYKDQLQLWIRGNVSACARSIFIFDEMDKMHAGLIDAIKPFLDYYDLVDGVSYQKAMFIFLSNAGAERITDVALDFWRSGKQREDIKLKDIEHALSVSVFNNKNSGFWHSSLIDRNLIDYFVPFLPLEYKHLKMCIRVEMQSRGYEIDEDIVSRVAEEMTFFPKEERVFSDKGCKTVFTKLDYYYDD
Chain of Focal adhesion kinase 1 (Homo sapiens) (Q05397 whole entry, looked up): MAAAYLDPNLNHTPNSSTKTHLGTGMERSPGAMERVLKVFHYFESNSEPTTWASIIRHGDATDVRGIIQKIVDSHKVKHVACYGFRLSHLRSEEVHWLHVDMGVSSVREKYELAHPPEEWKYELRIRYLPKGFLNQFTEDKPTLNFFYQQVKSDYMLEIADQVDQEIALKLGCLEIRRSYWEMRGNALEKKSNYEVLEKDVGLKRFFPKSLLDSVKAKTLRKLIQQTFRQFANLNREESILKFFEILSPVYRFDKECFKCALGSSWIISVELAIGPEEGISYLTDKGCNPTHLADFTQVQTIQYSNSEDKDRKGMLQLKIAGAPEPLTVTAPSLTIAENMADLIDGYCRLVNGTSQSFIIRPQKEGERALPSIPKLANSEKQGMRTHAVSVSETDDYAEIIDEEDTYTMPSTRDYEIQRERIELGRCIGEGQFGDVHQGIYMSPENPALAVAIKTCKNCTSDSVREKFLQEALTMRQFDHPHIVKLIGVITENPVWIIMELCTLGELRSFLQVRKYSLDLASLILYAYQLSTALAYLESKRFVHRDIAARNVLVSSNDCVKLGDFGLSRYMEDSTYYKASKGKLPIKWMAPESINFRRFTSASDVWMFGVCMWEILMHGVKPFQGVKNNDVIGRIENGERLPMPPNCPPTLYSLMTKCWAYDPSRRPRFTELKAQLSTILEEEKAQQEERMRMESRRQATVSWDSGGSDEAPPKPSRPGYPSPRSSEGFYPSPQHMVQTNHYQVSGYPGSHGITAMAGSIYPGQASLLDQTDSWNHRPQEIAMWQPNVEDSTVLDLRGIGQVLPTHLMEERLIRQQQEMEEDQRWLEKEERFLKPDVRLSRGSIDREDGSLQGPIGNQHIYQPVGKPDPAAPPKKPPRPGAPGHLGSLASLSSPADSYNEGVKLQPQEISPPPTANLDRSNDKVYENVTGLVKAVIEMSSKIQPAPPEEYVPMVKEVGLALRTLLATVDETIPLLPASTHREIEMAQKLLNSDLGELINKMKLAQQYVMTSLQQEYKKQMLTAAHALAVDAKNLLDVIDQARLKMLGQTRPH
Chain of Streptavidin (Streptomyces avidinii) (P22629 whole entry, looked up): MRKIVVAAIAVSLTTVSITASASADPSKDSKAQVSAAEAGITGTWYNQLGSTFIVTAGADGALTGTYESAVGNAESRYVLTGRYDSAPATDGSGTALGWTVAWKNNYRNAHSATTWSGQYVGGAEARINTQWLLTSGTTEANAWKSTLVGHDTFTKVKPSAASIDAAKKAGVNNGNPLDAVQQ

With `CCOC(=O)C[C@H]1[C@H](OC(=O)c2cc3ccccc3oc2=O)[C@@H](NC(=O)c2ccc3ccccc3c2)c2cc(OCCCO)ccc2N1C(=O)c1ccccc1`, the composite z-score in [1] was found to be 0.138; in [2], 1.2; in assay [3], 0.482; in assay [4] it was 0.414; in [5] it was 1.08; in [6], 0.512. The composite z-score was 1.09 in assay [8]; 0.357 in assay [9]; 0.406 in [11]; 0.976 in assay [16]; -0.0405 in assay [17]; 1.14 in assay [18]. Moreover, the composite z-score in assay [19] is 1.11; in assay [20] it was 1.54. Besides, the z-score in assay [7] was -0.59; in assay [10], 0.151 (inactive); in assay [12], -3.04 (inactive); in assay [13], 1.4 (inactive); in assay [14], 9.27 (active); in [15], 0.368 (inactive).
With `CN1C(=O)C2C=CC(C(O)C(c3ccccc3)c3ccccc3)N(Nc3ccccc3)C2C1=O` (stereo not given), the composite z-score amounted to 0.889 in assay [1]; 1.19 in assay [2]; 0.668 in [3]; 1.03 in assay [4]; 1.36 in assay [5]; 0.0635 in assay [6]. Besides, the composite z-score in assay [8] is 0.643; in [9], 0.889; in assay [11], 0.35; in [16] it was 1.49; in [17], 0.0857; in assay [18], 0.096. For the same compound, the composite z-score in assay [19] was determined as 0.585; in assay [20], 0.424. The z-score is 0.0496 in assay [7]; -0.0128 (inactive) in [10]; -1.91 (inactive) in assay [12]; -0.437 (inactive) in [13]; -0.14 (inactive) in assay [14]; 0.574 (inactive) in assay [15].
Regarding `O=C1O[C@H](c2ccccc2)[C@H](c2ccccc2)N2[C@H]1[C@@H](C(=O)NC[C@H](O)c1ccccc1)[C@]1(C(=O)Nc3ccc(C#CC4=CCCCC4)cc31)[C@H]2c1ccc(O)cc1`, the composite z-score in [1] is 1.86; in assay [2], 1.17; in assay [3], 0.191; in assay [4] it was 0.826; in assay [5], 1.35; in assay [6], 1.59. Moreover, the composite z-score in assay [8] is 0.82; in [9] it was 0.331; in assay [11], 0.688; in assay [16], 0.758; in [17] it was 0.121; in [18] it was 0.769. The results for the composite z-score in [19] and in [20] were 1.08 and 1.51, respectively. The z-score in assay [7] was -1.38; in assay [10] it was -1.5 (inactive); in [12], -5.36 (inactive); in assay [13] it was -0.354 (inactive); in assay [14], -0.602 (inactive); in [15], -0.912 (inactive).
`COCCOC(=O)N1C(=O)[C@@]2(c3cc(C#Cc4ccc(OC)cc4)ccc31)[C@H](c1ccc(OCCO)cc1)N1[C@H](c3ccccc3)[C@H](c3ccccc3)OC(=O)[C@H]1[C@@H]2C(=O)N1CCc2cc(OC)c(OC)cc2C1`: the composite z-score was 0.512 in assay [1]; 1.08 in assay [2]; 0.272 in [3]; -0.122 in [4]; 1.25 in [5]; 1.24 in [6]. The composite z-score in assay [8] was 1.13; in assay [9], -0.12; in assay [11] it was 0.377; in [16] it was 0.482; in assay [17], -0.0736; in assay [18], 0.37. For the same compound, the composite z-score in [19] was 0.454; in assay [20], 1.85. Moreover, the z-score in [7] is -1.35; in assay [10] it was -0.584 (inactive); in [12], -2.85 (inactive); in assay [13], -1.61 (inactive); in assay [14] it was -1.15 (inactive); in [15] it was -1.33 (inactive).
Take `[N-]=[N+]=NCc1ccccc1C[C@@]1(C(=O)NCc2ccccc2)N=C(c2ccc(OCCCO)cc2)O[C@@H]1c1ccccc1CN=[N+]=[N-]`: the composite z-score in assay [1] amounted to 1.44; in assay [2] it was 1.17; in [3], 0.96; in assay [4], 0.915; in [5], 0.557; in assay [6], 0.0516. Moreover, the composite z-score was -0.621 in assay [8]; 1.03 in [9]; 0.262 in [11]; 1.19 in assay [16]; 0.406 in assay [17]; 0.327 in [18]. For the same compound, the composite z-score was 0.367 in assay [19] and -0.603 in [20]. In addition, the z-score is 0.573 in assay [7]; 0.0675 (inactive) in assay [10]; -3.35 (inactive) in assay [12]; 0.503 (inactive) in assay [13]; 0.297 (inactive) in [14]; 0.448 (inactive) in [15].
